Vaccinia Venus = inhibitors of vaccinia virus (Venus reporter). Potency, µM (doses to about 36.5 µM), for inactives: top-dose activity change, negative = inhibition, most hits filed as inhibitors. hit rate 0.46% among 330,000. Vaccinia virus Venus reporter expression, fluorescence; calls by dose curve; tested in A549 cells; also: potency is read from the fitted curve at half-maximal effect; nearly all actives have a fitted effect of over 30% in size
LmPK inh = inhibitors of Leishmania mexicana pyruvate kinase; purified LmPK, Kinase-Glo ATP luminescence, 1 h; hit rate 0.37% among 290,000; Potency, µM (highest dose often 57.5 µM), for the others: at the highest dose activity change, negative = inhibition, hits mostly inhibitors; also: potency is read from the fitted curve at half-maximal effect
Target sequence (Q27686 whole entry, looked up): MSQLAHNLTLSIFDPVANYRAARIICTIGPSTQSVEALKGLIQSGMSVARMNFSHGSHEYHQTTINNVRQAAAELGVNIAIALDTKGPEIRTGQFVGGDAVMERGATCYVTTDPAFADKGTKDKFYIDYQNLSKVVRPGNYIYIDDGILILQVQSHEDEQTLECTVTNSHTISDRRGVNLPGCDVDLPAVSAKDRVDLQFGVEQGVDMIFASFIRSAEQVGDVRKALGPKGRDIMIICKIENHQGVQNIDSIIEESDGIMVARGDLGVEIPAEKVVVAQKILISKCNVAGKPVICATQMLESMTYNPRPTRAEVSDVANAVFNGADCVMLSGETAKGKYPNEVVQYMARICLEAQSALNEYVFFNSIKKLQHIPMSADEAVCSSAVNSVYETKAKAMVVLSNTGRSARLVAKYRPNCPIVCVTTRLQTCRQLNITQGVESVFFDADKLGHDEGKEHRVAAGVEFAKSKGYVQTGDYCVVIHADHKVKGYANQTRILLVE
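Pyruvate kinase activity monitored as ATP production (luciferase luminescence). Conditions: 0.1 nM enzyme, 0.5 mM PEP, 0.1 mM ADP, 1 h, RT; normalized against uninhibited and no-enzyme wells.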
TbPYK inhibitor = inhibitors of Trypanosoma brucei pyruvate kinase; Q57TT1; TbPYK enzyme, Kinase-Glo Plus ATP luminescence, 45 min; Potency, µM (highest dose often 76.8 µM), for inactives: at the highest dose activity, negative = inhibition, actives largely listed as inhibitors; hit rate 0.12% among 410,000; also: potency is read from the fitted curve at half-maximal effect; nearly all actives have a fitted effect of over 50% in size
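Readout: single end-point luminescence (Kinase-Glo Plus, 10 min). Reaction conditions were TbPYK/substrate plus 130 uM ADP, 45 min at RT, pH 7.2 TEA buffer. No-enzyme wells served as controls, and data were normalized before concentration-response fitting.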
VACV mCherry inh = inhibitors of vaccinia virus infection (mCherry reporter signal). hit rate 0.63% among 310,000. Potency, µM (doses to about 36.5 µM), without a hit: at the highest dose activity change, negative = inhibition, most hits filed as inhibitors. Vaccinia virus mCherry reporter infection, fluorescence. AID 720579; calls by dose curve; tested in A549 cells; also: potency is read from the fitted curve at half-maximal effect; nearly all actives have a fitted effect of over 35% in size
HCMV inh = human cytomegalovirus inhibition. HFF cells, HCMV-luciferase reporter, 72 h; hits give low values. activity change, negative = inhibition, % at 57.5 µM. hit rate 4.5% among 410,000. AID 1259415; in the data active = activity change below about -60%; inconclusive = no clear call, values can overlap the other calls; inactive = above about -39%
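Human foreskin fibroblasts infected with luciferase-reporter HCMV at MOI 1 PFU/cell, compounds at two doses. Luciferase measured 72 h post infection; normalized to buffer-only basal and Salinomycin (10uM) controls.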
The depositor's hits bear a star; i = inactive; ? = inconclusive; . = no result given; + = active, no number; [ ] = dose if it differs, or a comment. The list is not random: actives were taken first. Their share in the collection is about 5%. Unless noted, calls follow the shape of the dose curve; as a rule, active = well fitted curve in the direction sought with a large enough effect; inconclusive = small, poorly fitted or top-dose-only effect, or another doubt; inactive = no such curve, though single readings can be large; an effect the other way counts as inactive or inconclusive. % is scaled to controls: 0 for no effect and ±100 for the full control effect.

SMILES | Vaccinia Venus | LmPK inh | TbPYK inhibitor | VACV mCherry inh | HCMV inh
COCC(=O)N1CCC[C@@]2(CCN(Cc3ccccc3OC)C2)C1 | . | . | -7.5% | . | .
O=C(Nc1ccc(N2CCCCC2)cc1)c1ccccc1 | -17.7% | 3.55µM* | -17.2% | -21.0% | 40.0
CCCc1oc2ccc(NS(=O)(=O)c3ccc(OCC)cc3)cc2c1C(=O)OCC | -25.2%[7.34 µM] | . | -5.7% | -27.0%[7.34 µM] | -65.4*
c1ccc(-c2csc3ncnc(Sc4nnnn4-c4ccccc4)c23)cc1 | -29.3% | . | . | ? | .
CCOc1ccccc1-n1nnc(-c2nsc(NC(=O)c3ccc(C)cc3)n2)c1C | ? | . | 2.5% | -4.7% | -74.5*
Cc1[nH]n(-c2ccccc2)c(=O)c1C=Nc1ccc(S(=O)(=O)N=C(N)N)cc1 | . | 5.6% | 1.8% | . | -16.8
CCCCn1c(CNC(=O)CC)nc2ccccc21 | 3.1% | 2.4% | -4.2% | i | 8.1
Cn1c(-c2ccc(S(=O)(=O)N3CCCC3)cc2)csc1=Nc1ccc(Cl)c(Cl)c1 | -26.5%[7.34 µM] | . | 1.8% | -17.6%[7.34 µM] | -61.9*
Cc1ccc(Cc2c(-c3ccco3)nc3c(C)cc(Br)cn23)cc1 | 4.9% | . | -4.8% | -1.7% | -101.7*
Cc1cc(C(=O)COc2cccnc2[N+](=O)[O-])c(C)n1-c1ccccc1F | . | 6.2% | -10.6% | . | -97.3*
O=C(Nc1ccc(S(=O)(=O)N2CCc3ccccc32)cc1)c1ccc2c(c1)OCO2 | ? | -2.2% | 0.7% | ? | -84.8*
CS(=O)(=O)NCC(c1cccnc1)N1CCN(c2ccc(F)cc2)CC1 (stereo unspecified) | -6.1% | 2.4% | -6.6% | -26.1% | -18.7
Nc1c(C(=O)O)sc2nc(-c3ccc(F)cc3)cc(-c3ccccc3)c12 | . | -1.8% | 3.9% | . | -19.6
O=C1CC(c2ccccc2)CC(O)=C1C=NCc1ccccc1Cl (stereo unspecified) | ? | -3.0% | -0.9% | ? | -81.1*
Cc1[nH]nc2c1C(c1cc(Br)cs1)C(C#N)=C(N)O2 (stereo unspecified) | -9.3% | 6.9% | 33.4% | -22.4% | -98.4*
COc1ccccc1CNc1nc(-c2ccco2)nn1S(=O)(=O)c1ccc(Cl)cc1 | -14.4% | . | 1.0% | -6.2% | 13.6
COCCCNC(=O)c1csc([C@H]2C[C@H](O)[C@@H](CO)O2)n1 | -14.1% | . | 4.4% | -11.2% | -100.3*
COc1ccc(C(=O)Nc2ccc3nc(SCC(=O)N4CCCC4)sc3c2)cc1 | -4.4% | . | 0.0% | -7.3% | -0.2
O=C(COc1ccc(Cl)cc1)N1CCN(c2ccc([N+](=O)[O-])c(N3CCCCC3)c2)CC1 | -4.0% | 2.5% | -2.4% | -9.5% | -3.4
COc1cccc(C(c2nnnn2Cc2ccccc2)N2CCC3(CC2)C(=O)NCN3c2ccccc2)c1OC (stereo unspecified) | -12.6% | . | -1.6% | i | -27.9
CCOC(=O)C1(CCCc2ccccc2)CCN(C(=O)c2ccoc2)CC1 | -3.0% | 1.7% | 2.5% | -11.8% | -33.3
O=C(O)c1cn(-c2ccc(F)cc2)c2cc(Cl)c(F)cc2c1=O | 1.6% | -5.7% | 0.3% | -2.4% | -60.9*
O=C(CN(CC1CCCO1)C(=O)c1nsc(Cl)c1Cl)NC1CCCC1 (stereo unspecified) | . | -5.2% | 2.9% | . | -66.4*
CN(C)S(=O)(=O)c1ccc(Cl)c(NC(=O)COC(=O)[C@@H]2CCCN2C(=O)c2cccs2)c1 | . | 7.8% | -2.7% | . | 27.4
O=C(Nc1ccc(-c2cc(C(F)(F)F)nn2-c2ccccc2)cc1)c1cccc(F)c1 | ? | . | 3.1% | -9.0% | -94.7*
SMILES | Vaccinia Venus | LmPK inh | TbPYK inhibitor | VACV mCherry inh | HCMV inh
O=C(Cc1ccccc1)NNc1c2ccccc2nc2ccccc12 | -29.4% | -0.1% | -16.1% | -19.6% | -66.6*
CC(C)c1ccc(NC(=O)C2Cc3c(-c4cccc(C(N)=O)c4)ccnc3O2)cc1 (stereo unspecified) | -12.5% | . | -0.9% | i | 10.7
O=C(Nc1ccc(OCC(F)(F)C(F)F)c(C(F)(F)F)c1)c1ccc(Cl)cc1 | ? | . | 3.0% | ? | -94.9*
CCC(C)c1ccccc1NC(=O)COC(=O)c1ccc2[nH]c3c(c2c1)CCCC3 (stereo unspecified) | ? | 1.3% | -5.2% | ? | -99.8*
CC(=O)O[C@H]1[C@@H](O)[C@H](O)[C@H](Oc2c(O)c(C)c3c4c2[C@@H](C)CC[C@@H]4[C@@H](C)C[C@H]3C=C(C)C)O[C@H]1C | -19.2% | . | 7.9% | -1.6% | -96.9*
CC(C)N1CCC(=NNc2ccc(S(=O)(=O)N3CCOCC3)cc2[N+](=O)[O-])CC1 | -9.7% | 0.1% | 3.8% | -8.8% | ?
Cc1occc1C(=O)N/N=C/c1ccc(N(C)C)cc1 | 0.3%[7.34 µM] | 10µM* | ? | i[7.34 µM] | -4.3
Cc1ccc(Nc2nc(N3CCOCC3)nc(N3CCOCC3)n2)cc1 | -11.7% | 1.1% | 0.8% | -12.3% | -64.5*
O=C(NCC(=O)N1CCN(Cc2ccccc2)CC1)c1ccc(Br)cc1 | -10.2% | -7.6% | 2.0% | -10.0% | -8.1
O=C(CN1CCCCC1)Nc1scc2c1c(=O)oc1ccccc12 | . | 1.6% | -0.7% | . | 1.8
COc1ccc(-c2ccc(C(=O)NCc3ccncc3)c3occc23)c(C)c1 | -16.8% | . | 2.6% | -24.7% | -91.1*
CC(=O)Nc1ccc(S(=O)(=O)Nc2ccc3c(c2)CCC3)cc1 | -8.6% | -4.3% | 0.0% | -20.5% | -60.2*
CCCCCCCNC(=O)C1(CC2CC(c3cccc(Br)c3)=NO2)CCNCC1 (stereo unspecified) | 11.2µM* | 6.1% | 1.0% | ? | -3.1
O=C1CC(/C=C/c2ccccc2)=Nc2ccccc2N1 | . | -2.1% | 2.2% | . | -22.7
Cc1c(C(=O)N2CCC(C)CC2)sc2ncnc(N(C)c3ccccc3)c12 | . | 2.1% | -4.0% | . | -65.9*
CCOC(=O)C1=C(NC(=S)NC(=O)c2ccccc2)c2ccccc2CC12CCCC2 | 1.5% | 1.3% | -2.4% | ? | -98.6*
CC(=O)c1cccc(NC(=O)CCS(=O)(=O)c2cccc3nsnc23)c1 | . | -7.0% | ? | . | -30.0
CCCCCCCCCCCCCCCC(=O)Nc1ccn(C2OC(CO)C(O)C2O)c(=O)n1 (stereo unspecified) | ? | . | -10.1% | ? | -97.9*
CC(C)CNc1nc(N)c([N+](=O)[O-])c(N2CCCCCC2)n1 | ? | -1.6% | -10.2% | ? | -99.0*
CC1(CO)COC2(OC1)C(=O)Nc1ccccc12 (stereo unspecified) | -13.9% | . | -8.2% | i | -75.7*
O=C(NCCCN=C1NS(=O)(=O)c2ccccc21)c1ccco1 | -2.1% | 0.1% | 0.1% | i | -2.4
COc1ccc(CCNC(=O)c2ccc(Cn3c(=O)c4cccn4c4cccnc43)cc2)cc1OC | -14.4% | . | -1.8% | -13.3% | 5.3
COc1cc(/C=C/c2nc3ccccc3s2)cc(OC)c1O | 215.0% | -17.6% | 1.6% | 9.4% | 38.2
C=CC[n+]1c(/C=C/c2ccc(OC(C)=O)c(OC)c2)ccc2ccccc21 | . | -14.6% | 5.4% | . | -99.5*
c1ccc(COc2ccccc2CNC2CCCC2)cc1 | -6.1% | -0.6% | 2.4% | -2.7% | -26.5
SMILES | Vaccinia Venus | LmPK inh | TbPYK inhibitor | VACV mCherry inh | HCMV inh
O=C(O)CN(c1ccc(F)cc1)S(=O)(=O)c1ccc2c(c1)OCCO2 | -9.0% | 1.9% | -2.5% | -17.1% | -28.8
O=C(NCc1ccccc1C(F)(F)F)c1cccc2c1C(=O)c1ccc(N3CCC(N4CCCCC4)CC3)cc1S2(=O)=O | ? | . | -0.7% | ? | -99.8*
O=C(NCc1ccncc1)c1ccc(-c2ccc(F)c(F)c2)c2ccoc12 | ? | . | 2.7% | -9.3% | -72.7*
Cc1ccc(NC(=O)Nc2nnc(CSCCOc3ccc(Cl)cc3)s2)cc1 | -14.8% | 0.2% | 1.4% | i | -35.3
Cc1ccc([N+](=O)[O-])cc1S(=O)(=O)Nc1ccc(C(=O)NCc2ccccn2)cc1 | -9.9% | . | -3.6% | -15.0% | 13.6
O=C(Nc1ccccc1)N1CCN(C(=O)c2nsc3ccccc23)CC1 | 0.5% | . | -2.6%[15.4 µM] | -7.5% | +

Screening results (PubChem BioAssay)
